Test [1] is described as follows: AP1 Signaling Pathway (AID 357; active = well fitted curve in either direction with a large enough effect, not every such curve was filed as active; note: % is set by controls: 0 for no effect and ±100 for the full control effect). In outline:
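ME-180 cells with beta-lactamase reporter under AP-1 response element, stimulated with EC50 EGF; compounds tested in titration series, 5 h at 37 °C. CCF4 substrate added 2.5 h at room temperature; 460/530 nm emission ratio gave %activity and AC50.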

The nature of test [2]: Stat Signaling Pathway (AID 446; active = well fitted curve in either direction with a large enough effect, not every such curve was filed as active;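 note: ME-180 cervical cancer cells given 40 pM IL-6 alongside compound; SIE-controlled beta-lactamase reporter measured as 460/530 nm FRET emission ratio; % is set by controls: 0 for no effect and ±100 for the full control effect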). In a few lines: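 Compound effects on IL-6-induced STAT reporter activity were measured in ME-180 cells. After overnight culture, cells were co-treated with 40 pM IL-6 for 5 hrs before beta-lactamase substrate loading at room temperature.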
The target of test [3] is Glucocorticoid receptor (Homo sapiens) (UniProt P04150). Briefly: GR-GFP Redistribution (AID 450;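 active = compounds whose dose series gives a full or clear partial fitted curve of increased nuclear translocation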; note: potency is the fitted concentration of half-maximal effect). The following applies: U2OS GR-GFP nuclear translocation, laser cytometry, 2 h.
Glucocorticoid receptor (Homo sapiens), sequence (P04150 whole entry, looked up): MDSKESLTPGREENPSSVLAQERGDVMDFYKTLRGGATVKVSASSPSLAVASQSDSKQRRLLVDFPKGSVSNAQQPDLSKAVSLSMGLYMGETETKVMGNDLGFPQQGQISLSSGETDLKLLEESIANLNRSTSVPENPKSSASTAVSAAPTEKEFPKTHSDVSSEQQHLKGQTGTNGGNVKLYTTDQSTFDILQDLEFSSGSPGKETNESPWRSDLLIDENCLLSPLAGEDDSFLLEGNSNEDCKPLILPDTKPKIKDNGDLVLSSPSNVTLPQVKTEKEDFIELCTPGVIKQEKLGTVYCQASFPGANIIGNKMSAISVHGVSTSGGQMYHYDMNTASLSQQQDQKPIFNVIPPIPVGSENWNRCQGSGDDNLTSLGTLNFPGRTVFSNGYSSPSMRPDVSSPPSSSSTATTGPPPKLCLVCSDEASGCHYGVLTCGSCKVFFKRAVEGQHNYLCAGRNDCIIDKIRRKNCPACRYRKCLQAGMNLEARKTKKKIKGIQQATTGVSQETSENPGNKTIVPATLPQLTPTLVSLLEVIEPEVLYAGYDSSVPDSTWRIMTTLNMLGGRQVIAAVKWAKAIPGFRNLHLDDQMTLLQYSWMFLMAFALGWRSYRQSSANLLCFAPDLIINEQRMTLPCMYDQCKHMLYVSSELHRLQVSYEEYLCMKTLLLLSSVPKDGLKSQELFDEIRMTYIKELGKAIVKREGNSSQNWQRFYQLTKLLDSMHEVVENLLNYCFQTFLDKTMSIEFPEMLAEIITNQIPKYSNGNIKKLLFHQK
Test [4] has as its target Mitogen-activated protein kinase 10 (Mus musculus) (UniProt Q61831). Briefly: JNK3 AlphaScreen Assay (AID 530; active = well fitted curve in either direction with a large enough effect, not every such curve was filed as active;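 note: kinase came from lysate of stimulated human HepG2 cells; signal reports phosphorylation of biotinylated GST-cJun 1-79 at Ser73 with 10 µM ATP; % is set by controls: 0 for no effect and ±100 for the full control effect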). In a few lines:
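qHTS titrations with 15 min compound pre-incubation before adding ATP (10 uM final). Read-out: AlphaScreen of Ser73-phosphorylated biotin-GST-cJun using HepG2 lysate JNK3 activated by IL-1β and TNFα.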

The target of test [5] is 3',5'-cyclic-AMP phosphodiesterase 4B (Homo sapiens) (UniProt Q07343). The test is described as follows: qHTS Assay for Inhibitors of PDE-IV (AID 607; active = well fitted activation curve with a large enough effect in the main read-out, with a control signal flat, not every such curve was filed as active; note: % of control where 0% means no effect). In outline:
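ACTOne HEK293 cells carry a modified cAMP-gated CNG channel and express endogenous PDE4; plated 1000 cells/well, compounds up to 22.9 uM final. Membrane-potential dye fluorescence (ex 535/em 590) was read; parental cells received 10 uM forskolin + 100 uM RO 20-1724.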

For test [6], the target named is Cytochrome P450 2C9 (Homo sapiens) (UniProt P11712). The test is described as follows: qHTS Assay for Inhibitors and Substrates of Cytochrome P450 2C9 (AID 883; active = well fitted curve in the direction sought with a large enough effect; an effect the other way counts as inactive or inconclusive; note: % is set by controls: 0 for no effect and ±100 for the full control effect; nearly all actives have a fitted effect of over 60% in size). In a few lines:
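Luminescent read-out of deoxyluciferin hydroxylation, normalized to 57uM sulphaphenazole (AC100). Reaction: 10nM enzyme, 100uM Luciferin-H (equal to KM), 25mM KPO4, 10 min compound preincubation, then 60 min with NADPH regeneration, both at 37C.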

For test [7], the target named is Cytochrome P450 2D6 (Homo sapiens) (UniProt P10635). The test is described as follows: qHTS Assay for Inhibitors and Substrates of Cytochrome P450 2D6 (AID 891; active = well fitted curve in the direction sought with a large enough effect; an effect the other way counts as inactive or inconclusive; note: potency is the fitted concentration of half-maximal effect; nearly all actives have a fitted effect of over 60% in size). In outline: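 Luminescent read-out of luciferin formed by 5 nM human CYP2D6 demethylating 30 uM Luciferin-ME EGE (Km level) over 60 min at room temperature after NADPH regeneration addition. Data normalized to full inhibition by 1.43 uM quinidine.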
Cytochrome P450 2D6 (Homo sapiens), sequence (P10635 whole entry, looked up): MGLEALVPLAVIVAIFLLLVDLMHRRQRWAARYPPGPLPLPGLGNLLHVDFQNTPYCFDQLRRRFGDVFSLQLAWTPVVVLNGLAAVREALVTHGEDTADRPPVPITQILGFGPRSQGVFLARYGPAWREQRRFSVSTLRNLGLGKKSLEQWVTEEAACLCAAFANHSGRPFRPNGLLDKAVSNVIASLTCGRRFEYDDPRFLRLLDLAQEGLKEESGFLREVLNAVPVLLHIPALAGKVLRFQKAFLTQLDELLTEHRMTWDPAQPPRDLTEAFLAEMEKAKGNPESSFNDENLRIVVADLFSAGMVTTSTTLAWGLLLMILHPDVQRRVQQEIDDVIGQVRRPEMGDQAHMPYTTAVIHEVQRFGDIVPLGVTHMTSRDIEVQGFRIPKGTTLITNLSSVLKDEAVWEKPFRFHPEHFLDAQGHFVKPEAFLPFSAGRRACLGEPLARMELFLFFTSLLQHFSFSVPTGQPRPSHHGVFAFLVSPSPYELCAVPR

In test [8] the target is Cytochrome P450 2C19 (Homo sapiens) (UniProt P33261). Briefly: qHTS Assay for Inhibitors and Substrates of Cytochrome P450 2C19 (AID 899; active = well fitted curve in the direction sought with a large enough effect; an effect the other way counts as inactive or inconclusive; note: % is set by controls: 0 for no effect and ±100 for the full control effect; nearly all actives have a fitted effect of over 60% in size). In outline:
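Luminescence readout of luciferin formed from 10uM Luciferin-H EGE (KM level) by 5 nM CYP2C19 in 50mM KPO4. 60 min NADPH-driven reaction at 37C after 10 min compound preincubation; data scaled to 57uM ketoconazole inhibition.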

Test [9] can be described thus: qHTS for Inhibitors of the Functional Ribonucleoprotein Complex (vRNP) of Lassa (LASV) Arenavirus: LASV Primary Screen - GLuc reporter signal (AID 1347082; calls by dose curve; tested in HEK293 reporter line; note: nearly all actives have a fitted effect of over 60% in size; note: potency is the fitted concentration of half-maximal effect).
Test [10] in a line: qHTS for Inhibitors of the Functional Ribonucleoprotein Complex (vRNP) of Lassa (LASV) Arenavirus: Viability assay - alamar blue signal for LASV Primary Screen (AID 1347083; calls by dose curve; tested in HEK293 reporter line; note: nearly all actives have a fitted effect of over 80% in size; note: potency is the fitted concentration of half-maximal effect).
A short description of test [11]: qHTS for Inhibitors of the Functional Ribonucleoprotein Complex (vRNP) of Lymphocytic Choriomeningitis Arenaviruses (LCMV): Viability assay - alamar blue signal for LCMV Primary Screen (AID 1347085; calls by dose curve; tested in HEK293 reporter line; note: nearly all actives have a fitted effect of over 80% in size; note: potency is the fitted concentration of half-maximal effect).
For test [12], the target named is Nucleoprotein (Lymphocytic choriomeningitis virus (strain Armstrong)) (UniProt P09992). The test is described as follows: qHTS for Inhibitors of the Functional Ribonucleoprotein Complex (vRNP) of Lymphocytic Choriomeningitis Arenaviruses (LCMV): LCMV Primary Screen - GLuc reporter signal (AID 1347086). Note: nearly all actives have a fitted effect of over 70% in size. Note: potency is the fitted concentration of half-maximal effect.
Nucleoprotein (Lymphocytic choriomeningitis virus (strain Armstrong)), sequence (P09992 whole entry, looked up): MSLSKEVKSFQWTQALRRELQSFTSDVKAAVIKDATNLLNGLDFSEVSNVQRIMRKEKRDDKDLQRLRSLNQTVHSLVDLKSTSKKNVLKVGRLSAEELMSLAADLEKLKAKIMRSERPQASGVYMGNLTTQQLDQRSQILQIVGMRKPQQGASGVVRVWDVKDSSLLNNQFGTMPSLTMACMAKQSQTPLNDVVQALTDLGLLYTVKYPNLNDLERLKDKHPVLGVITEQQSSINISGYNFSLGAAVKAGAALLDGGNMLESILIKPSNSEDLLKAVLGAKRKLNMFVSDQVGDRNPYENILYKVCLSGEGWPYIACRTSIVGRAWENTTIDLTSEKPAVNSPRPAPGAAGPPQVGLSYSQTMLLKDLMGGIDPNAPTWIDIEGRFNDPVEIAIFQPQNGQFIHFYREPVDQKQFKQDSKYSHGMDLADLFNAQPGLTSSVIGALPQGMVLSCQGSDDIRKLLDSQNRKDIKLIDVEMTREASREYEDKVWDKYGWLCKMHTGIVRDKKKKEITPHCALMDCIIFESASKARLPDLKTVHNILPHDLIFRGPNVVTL
Test [13] is described as follows: Primary qHTS for small molecule stabilizers of the endoplasmic reticulum resident proteome: Secreted ER Calcium Modulated Protein (SERCaMP) assay (AID 1508630; active = well fitted curve in the direction sought with a large enough effect; an effect the other way counts as inactive or inconclusive; note: % is set by controls: 0 for no effect and ±100 for the full control effect). In outline:
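The SH-SY5Y reporter protocol was run at 3 concentrations up to 38.3 uM (primary) or 11 concentrations (follow-up): 16 h compound, 100 nM thapsigargin for 4 h, then extracellular luciferase luminescence.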

In test [14] the target is Alpha-galactosidase (Coffea arabica) (UniProt Q42656). Briefly: Counterscreen for Glucocerebrosidase Inhibitors: qHTS Assay for Coffee Bean alpha-Galactosidase at pH 4.5 (AID 957; active = well fitted curve in the direction sought with a large enough effect; an effect the other way counts as inactive or inconclusive;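 note: plate controls were enzyme alone for no effect and no enzyme for full effect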). In a few lines:
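Enzyme is added first (2 nM final), then compounds titrated from 0.7 nM to 77 uM, then 80 uM 4-methylumbelliferyl alpha-D-galactopyranoside; after 20 min at room temperature a pH 10 NaOH/glycine stop precedes fluorescence reading at 365/440 nm.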

Test [15] has the same target. The test is described as follows: Counterscreen for Glucocerebrosidase Inhibitors: qHTS Assay for Coffee Bean alpha-Galactosidase at pH 5.9 (AID 998; active = well fitted curve in the direction sought with a large enough effect; an effect the other way counts as inactive or inconclusive;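 note: plate controls were uninhibited enzyme for no effect and no-enzyme basal signal for full effect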). In outline:
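Fluorogenic 4-MU substrate hydrolysis, 80 uM substrate and 2 nM coffee bean alpha-galactosidase, pH 5.9 citrate buffer, 20 min at room temperature, then NaOH/glycine stop. Titration 0.7 nM–77 uM, normalized to no-enzyme and enzyme controls, AC50 via Hill equation.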

Test [16] in a line: Validation screen for inhibitors of Lassa infection (AID 463096). Note: % is set by controls: 0 for no effect and ±100 for the full control effect.
Test [17] can be described thus: Inducers of the Endoplasmic Reticulum Stress Response (ERSR) in human glioma: Validation (AID 504836; active = well fitted curve in the direction sought with a large enough effect; an effect the other way counts as inactive or inconclusive; note: 0% is about no effect). In a few lines:
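ERSR induction read as luciferase luminescence (Bright-Glo, 10 min at room temperature) in stably transfected human U87-MG glioma cells exposed to compounds for 16 h, using GRP78 as sensor.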

Test [18] can be described thus: Confirmatory qHTS for VERO E6 Cytotoxicity Assay: Counterscreen for SARS-CoV-2 CPE Assay (AID 1508605).
Test [19] can be described thus: Cytotoxicity counterscreen for inhibitors of SARS-CoV-2 cell entry (AID 1645845). Note: nearly all actives have a fitted effect of over 50% in size. In outline:
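ATP-content luminescence (ATPLite 1step, 15 min RT) read after 48 h compound exposure of Expi293F cells stably expressing human ACE2; normalized to cells-only wells and media-only wells.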

A short description of test [20]: Primary qHTS to identify inhibitors of SARS-CoV-2 cell entry (AID 1645846). Note: nearly all actives have a fitted effect of over 45% in size. The following applies: activity change, negative = inhibition: at 57.1 µM (top of the series) unless noted. In outline: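 Entry measured by luciferase signal 48 h after adding SARS-CoV-2-S pseudotyped MLV particles to HEK293-ACE2 cells preincubated 1 h with compounds. Normalisation: bald particles and spike particles.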

Test [21] is described as follows: NCATS anti-infectives library activity on HEK293 viability as a counter-qHTS vs the C. elegans viability qHTS (AID 1745854; active = well fitted curve in the direction sought with a large enough effect; an effect the other way counts as inactive or inconclusive). In outline: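 Counter-screen for cytotoxicity: HEK293, 24 hr, 37C, compounds up to 41.7 uM final (a dilution series, 1:5). Readout CellTiter-Glo luminescence, 10 min RT. Digitonin control, 83.3 uM final.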
Test [22] can be described thus: Confirmatory qHTS for activators (rescue) of SARS-CoV-2 Cytopathic Effect (CPE) (AID 1508606). Note: potency is the fitted concentration of half-maximal effect; nearly all actives have a fitted effect of over 70% in size.
In test [23] the target is Cytochrome P450 3A4 (Homo sapiens) (UniProt P08684). The test is described as follows: qHTS Assay for Inhibitors and Substrates of Cytochrome P450 3A4 (AID 884; active = well fitted curve in the direction sought with a large enough effect; an effect the other way counts as inactive or inconclusive; note: % is set by controls: 0 for no effect and ±100 for the full control effect; nearly all actives have a fitted effect of over 50% in size). In outline: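 Luminescent readout of luciferin produced by CYP3A4 (20 nM) dealkylation of Luciferin-PPXE, 25 uM (its KM). NADPH-driven reaction ran 60 min at RT after 10 min compound preincubation; data scaled to 57 uM ketoconazole as 100% inhibition.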
Cytochrome P450 3A4 (Homo sapiens), sequence (P08684 whole entry, looked up): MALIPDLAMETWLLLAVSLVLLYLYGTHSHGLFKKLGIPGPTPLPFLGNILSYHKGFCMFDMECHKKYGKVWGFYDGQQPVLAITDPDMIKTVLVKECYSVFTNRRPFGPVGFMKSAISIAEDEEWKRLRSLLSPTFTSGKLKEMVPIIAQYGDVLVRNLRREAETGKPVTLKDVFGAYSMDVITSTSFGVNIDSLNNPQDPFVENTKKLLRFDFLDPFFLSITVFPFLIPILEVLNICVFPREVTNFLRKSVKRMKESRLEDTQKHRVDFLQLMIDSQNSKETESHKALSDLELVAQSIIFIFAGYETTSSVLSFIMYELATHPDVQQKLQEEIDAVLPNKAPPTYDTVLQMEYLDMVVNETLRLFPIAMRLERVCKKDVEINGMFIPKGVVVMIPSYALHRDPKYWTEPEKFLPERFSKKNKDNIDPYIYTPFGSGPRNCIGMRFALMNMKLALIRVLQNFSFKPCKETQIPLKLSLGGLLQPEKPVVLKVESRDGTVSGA

Test [24] is described as follows: qHTS Assay for Lipid Storage Modulators (AID 1519). The note with it: Drosophila S3 cells, BODIPY lipid droplet/cell ratio, laser cytometry, cells loaded with oleic acid. In a few lines: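 Cells seeded at 5,000 per well were treated with compounds over a concentration series and loaded with oleic acid (400 uM, as added). Lipid droplet fluorescence (488 nm excitation, 500-530 nm channel) was read by laser-scanning cytometry and normalized to 20 uM Triacsin C.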

The target in test [25] is Ubiquitin carboxyl-terminal hydrolase 1 (Homo sapiens) (UniProt O94782). Briefly: Inhibitors of USP1/UAF1: Pilot qHTS (AID 504865; active = well fitted curve in the direction sought with a large enough effect; an effect the other way counts as inactive or inconclusive;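 note: rhodamine fluorescence freed from ubiquitin-rhodamine substrate followed over time; top concentration of the series differs between compounds; % is set by controls: 0 for no effect and ±100 for the full control effect; nearly all actives have a fitted effect of over 35% in size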). In a few lines: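 Deubiquitinase activity followed as kinetic rhodamine fluorescence release from 150 nM Ub-Rho. 1 nM USP1/UAF1 with compound, after 15 min room-temperature preincubation, in HEPES pH 7.8 buffer containing TCEP, EDTA, BSA and Tween-20.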

A short description of test [26]: Primary qHTS for inhibitors of MERS-S pseudo-typed particle cell entry (AID 1479149).
A short description of test [27]: Primary qHTS for Vero E6 cytotoxicity: counterscreen for inhibitors of SARS-S pseudo-typed particle cell entry (AID 1479150). Note: % is set by controls: 0 for no effect and ±100 for the full control effect. The note with it: outcome: dose series up to 57.1 µM unless noted.
Test [28] can be described thus: Confirmatory qHTS to identify inhibitors of SARS-CoV-2 cell entry (AID 1645844). Note: potency is the fitted concentration of half-maximal effect; nearly all actives have a fitted effect of over 45% in size. In a few lines: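 Luminescence entry read-out after 48 h: spike-pseudotyped MLV particles (Wuhan-Hu-1, 19-aa C-terminal truncation) added to compound-pretreated (1 h) HEK293-ACE2 cells; Data were normalised to bald PP and spike PP wells.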
A short description of test [29]: VSVG counterscreen qHTS to identify inhibitors of SARS-CoV-2 cell entry (AID 1645847). Note: potency is the fitted concentration of half-maximal effect; nearly all actives have a fitted effect of over 65% in size. In outline:
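Luminescence read after 48 h infection at 37 C with VSV-G-pseudotyped MLV particles, following 1 h compound exposure of Expi293F cells stably expressing human ACE2; scaled between bald particle and VSV-G particle wells.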

Records with an inconclusive call do not appear. Activity calls are given as the source filed them. Unless noted, calls come from the whole dose curve.

Alpha-galactosidase (Coffea arabica), sequence (Q42656 whole entry, looked up): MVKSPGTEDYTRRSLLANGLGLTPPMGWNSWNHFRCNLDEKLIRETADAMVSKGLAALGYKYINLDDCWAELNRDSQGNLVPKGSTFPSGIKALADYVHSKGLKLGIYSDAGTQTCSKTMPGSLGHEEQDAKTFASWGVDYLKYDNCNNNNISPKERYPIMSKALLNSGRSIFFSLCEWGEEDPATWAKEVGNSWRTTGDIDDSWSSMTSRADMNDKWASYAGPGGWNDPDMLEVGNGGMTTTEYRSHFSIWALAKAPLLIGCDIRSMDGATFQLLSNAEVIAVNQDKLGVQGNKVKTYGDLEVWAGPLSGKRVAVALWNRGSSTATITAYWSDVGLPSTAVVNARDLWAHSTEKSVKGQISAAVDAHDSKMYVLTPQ
3',5'-cyclic-AMP phosphodiesterase 4B (Homo sapiens), sequence (Q07343 whole entry, looked up): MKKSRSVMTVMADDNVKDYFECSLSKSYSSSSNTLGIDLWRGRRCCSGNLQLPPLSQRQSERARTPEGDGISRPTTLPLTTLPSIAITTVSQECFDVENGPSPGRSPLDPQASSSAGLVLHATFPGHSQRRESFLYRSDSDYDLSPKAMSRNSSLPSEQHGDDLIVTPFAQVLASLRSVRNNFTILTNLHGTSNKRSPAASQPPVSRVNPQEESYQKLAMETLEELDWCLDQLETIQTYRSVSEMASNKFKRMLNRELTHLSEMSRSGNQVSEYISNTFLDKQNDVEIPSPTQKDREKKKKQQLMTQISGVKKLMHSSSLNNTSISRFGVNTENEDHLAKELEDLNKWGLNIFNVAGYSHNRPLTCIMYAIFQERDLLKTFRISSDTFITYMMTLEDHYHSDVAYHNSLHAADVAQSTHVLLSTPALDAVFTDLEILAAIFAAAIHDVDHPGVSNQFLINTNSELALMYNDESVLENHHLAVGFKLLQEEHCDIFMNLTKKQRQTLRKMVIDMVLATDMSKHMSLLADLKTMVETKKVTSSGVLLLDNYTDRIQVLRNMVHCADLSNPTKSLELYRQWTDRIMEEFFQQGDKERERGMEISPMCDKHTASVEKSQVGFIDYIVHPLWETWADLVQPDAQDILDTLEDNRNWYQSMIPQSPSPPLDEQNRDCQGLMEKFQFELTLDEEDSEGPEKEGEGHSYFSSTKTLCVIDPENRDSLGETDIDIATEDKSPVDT
Cytochrome P450 2C19 (Homo sapiens), sequence (P33261 whole entry, looked up): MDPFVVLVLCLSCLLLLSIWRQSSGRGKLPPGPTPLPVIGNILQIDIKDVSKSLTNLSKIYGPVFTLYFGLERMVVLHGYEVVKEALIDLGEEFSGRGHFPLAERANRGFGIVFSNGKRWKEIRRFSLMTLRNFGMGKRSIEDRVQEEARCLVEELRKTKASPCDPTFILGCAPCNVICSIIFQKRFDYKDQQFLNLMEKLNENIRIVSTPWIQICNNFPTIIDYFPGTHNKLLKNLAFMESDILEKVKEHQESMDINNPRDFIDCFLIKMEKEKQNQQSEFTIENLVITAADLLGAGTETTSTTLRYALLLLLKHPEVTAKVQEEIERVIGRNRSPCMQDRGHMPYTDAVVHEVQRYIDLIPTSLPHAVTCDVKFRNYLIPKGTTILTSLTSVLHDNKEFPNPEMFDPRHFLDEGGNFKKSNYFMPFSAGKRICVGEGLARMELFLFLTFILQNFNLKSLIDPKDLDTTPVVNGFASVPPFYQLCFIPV
Cytochrome P450 2C9 (Homo sapiens), sequence (P11712 whole entry, looked up): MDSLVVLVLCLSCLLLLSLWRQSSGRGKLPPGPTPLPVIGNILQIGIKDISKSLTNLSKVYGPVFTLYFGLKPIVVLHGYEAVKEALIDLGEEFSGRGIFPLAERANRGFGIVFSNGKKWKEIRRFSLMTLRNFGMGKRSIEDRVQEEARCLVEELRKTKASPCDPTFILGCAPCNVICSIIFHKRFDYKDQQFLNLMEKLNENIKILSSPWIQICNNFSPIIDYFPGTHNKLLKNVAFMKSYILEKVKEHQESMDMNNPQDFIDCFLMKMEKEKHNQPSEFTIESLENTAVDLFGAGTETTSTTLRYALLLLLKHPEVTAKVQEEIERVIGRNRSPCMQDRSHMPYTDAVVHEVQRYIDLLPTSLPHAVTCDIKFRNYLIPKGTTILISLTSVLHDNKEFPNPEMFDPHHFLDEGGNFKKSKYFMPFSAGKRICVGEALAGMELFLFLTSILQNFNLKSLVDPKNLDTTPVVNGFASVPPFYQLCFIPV

`CC1=C[C@@H]2c3cccc4[nH]cc(c34)C[C@H]2N(C)C1`: the compound was called inactive in test [1], in test [2] and in [4]. The Potency was > 46 µM (inactive) in test [3] and 2 µM (active) in test [7]. Besides, the Potency result in test [5], in test [6], in test [8], in [9], in test [10] and in [11] was “inactive” throughout. Moreover, the Potency entry in test [12] and in test [13] was “inactive” throughout.
Take `O=S(=O)(c1cccc2c(I)cccc12)N1CCCNCC1`: the compound was called inactive in test [14], in test [15] and in [17]. The Potency result in [16], in [9], in test [10], in test [11], in test [12] and in test [18] was “inactive” throughout. In addition, the Potency entry in test [19] was “inactive”. Moreover, in [20], the activity change, negative = inhibition is -29.1%.
Take `COC1=C[C@]23CCCN2CCc2cc4c(cc2[C@@H]3[C@@H]1O)OCO4`: the Potency entry in [9], in [10], in test [11], in test [12], in [13] and in test [21] was “inactive” each time.
In the case of `O=S(=O)(c1cccc2c(Cl)cccc12)N1CCCNCC1`, the result in [14], in test [15] and in test [17] was inactive. The Potency entry in test [16], in test [9], in [10], in [11], in test [12] and in test [18] was “inactive” throughout.
Consider `C=C1C(=O)[C@@]23C(CC[C@@H]1[C@H]2O)[C@@]12CO[C@]3(O)[C@@H](O)[C@@H]1C(C)(C)CC[C@@H]2O` (some centres undefined), for which the Potency is 9.68 µM (active) in test [9]; 6.85 µM (active) in test [10]; 2.17 µM (active) in [11]; 1.22 µM (active) in test [12]; 10 µM (active) in test [22].
Consider `CCC1CN2CCC1CC2C(O)c1ccnc2ccccc12` (centres undefined), for which the Potency result in test [23], in test [25], in test [9], in [10], in test [11] and in [12] was “inactive” in each case. Also, the activity change, negative = inhibition in [24] (at 57.5 µM (top of the series)) is -3.02% (inactive). Moreover, the values for the max response in [24] (measured here: cell count channel max response) and in test [24] (measured here: lipid channel max response) were -1.23% and -3.67%, respectively.
`CNCC/C=C/c1cccnc1`: the Potency result in test [9], in test [10], in test [11], in test [12] and in test [13] was “inactive” each time.
Turning to `Cc1c(-c2ccc(O)cc2)n(Cc2ccc(OCCN3CCCCCC3)cc2)c2ccc(O)cc12`, the Potency result in test [9], in test [10], in [11], in [12] and in test [19] was “inactive” each time. In addition, the Potency was 10 µM (active) in test [26] and 15.2 µM (active) in test [28]. The result in test [27] was inactive.
As to `O=C(O)Cc1cccc(OCCCN(Cc2cccc(C(F)(F)F)c2Cl)CC(c2ccccc2)c2ccccc2)c1`, the Potency result in test [9], in test [10], in [11], in test [12] and in [19] was “inactive” in each case.
Turning to `O=C1NCCc2[nH]c(-c3ccncc3)cc21`, the Potency is 21.7 µM (active) in [9]; 6.85 µM (active) in [10]; 6.11 µM (active) in test [11]; 10.9 µM (active) in test [12]; 9.61 µM (active) in test [28]; 9.61 µM (active) in test [29]. Moreover, the Potency result in [19] is “inactive”. Also, the activity change, negative = inhibition in [20] was -95%.
As for `C=C1c2cccc(O)c2C(O)=C2C(=O)[C@@]3(O)C(O)=C(C(N)=O)C(=O)[C@@H](N(C)C)[C@@H]3[C@@H](O)[C@H]12`, the Potency result in test [9], in test [10], in test [11], in test [12] and in [19] was “inactive” each time.

The values above are taken from PubChem BioAssay (NCATS).
